# Assay outcomes as filed in PubChem.
# A selection: hits, their analogues and other compounds. The true share with any hit is near 9%.
# PLK1 PBD inh: qHTS for Inhibitors of PLK1-PDB (polo-like kinase 1 - polo-box domain): Primary Screen; Serine/threonine-protein kinase PLK1 (Homo sapiens), P53350; Potency, µM, hits mostly inhibitors; Plk1 PBD binding of FITC phosphopeptide, fluorescence polarization; 360,000 compounds, 2.8% hits; note: series mostly up to about 57 µM; nearly all actives have a fitted effect of over 65% in size
# Target sequence (P53350 whole entry, looked up, the tested form may be a part): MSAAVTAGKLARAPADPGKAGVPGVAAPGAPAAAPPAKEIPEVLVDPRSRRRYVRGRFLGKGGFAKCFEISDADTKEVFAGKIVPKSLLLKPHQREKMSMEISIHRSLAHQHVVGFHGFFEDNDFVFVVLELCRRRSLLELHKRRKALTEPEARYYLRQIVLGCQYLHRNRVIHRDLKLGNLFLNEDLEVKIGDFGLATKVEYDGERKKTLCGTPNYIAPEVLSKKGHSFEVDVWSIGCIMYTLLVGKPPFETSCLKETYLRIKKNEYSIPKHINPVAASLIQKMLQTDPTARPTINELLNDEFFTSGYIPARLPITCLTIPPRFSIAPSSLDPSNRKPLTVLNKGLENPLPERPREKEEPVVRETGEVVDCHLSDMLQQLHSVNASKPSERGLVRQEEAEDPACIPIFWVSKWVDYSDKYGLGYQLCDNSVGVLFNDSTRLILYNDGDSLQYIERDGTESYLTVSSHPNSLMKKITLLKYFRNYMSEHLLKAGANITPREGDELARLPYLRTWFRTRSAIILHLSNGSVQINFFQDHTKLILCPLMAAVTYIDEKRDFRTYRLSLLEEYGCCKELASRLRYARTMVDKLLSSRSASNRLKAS
# HP1b binding inh: HTS for Inhibitors of HP1-beta Chromodomain Interactions with Methylated Histone Tails | 390,000 compounds, 0.56% hits | AID 540317, 2011 | Potency, µM (highest dose often 114 µM), usual class: inhibitors | Chromobox protein homolog 1 (Homo sapiens), P83916 | AlphaScreen HP1-beta / biotin-H3K9me3 peptide binding; note: nearly all actives have a fitted effect of over 70% in size
#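 AlphaScreen: HP1-beta (50 nM) preformed 30 min with biotin-H3(1-18)K9me3 peptide (50 nM) in PBS pH 7.4, 0.01% Tween-20. Compound added for 30 min at RT, then streptavidin donor/nickel chelate acceptor beads (10 ug/mL) for 30 min.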
# BAZ2B inh: qHTS Assay for Inhibitors of BAZ2B. Potency, µM (top dose mostly 114 µM), most hits filed as inhibitors. AlphaScreen BAZ2B-H3K14Ac peptide displacement. 360,000 compounds, 4.4% hits. AID 504333, 2011. Bromodomain adjacent to zinc finger domain protein 2B (Homo sapiens), Q9UIF8; note: nearly all actives have a fitted effect of over 60% in size
#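 AlphaScreen displacement: compounds (up to 110uM) incubated 30 min at room temperature with a preformed 50 nM BAZ2B/50 nM biotinylated H3K14Ac peptide complex in PBS pH 7.4 with Tween-20. Donor and acceptor beads at 10 ug/mL final added, 20 min light-protected before reading.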
# JMJD2A Tudor: qHTS Assay for Inhibitors of JMJD2A-Tudor Domain. Lysine-specific demethylase 4A (Homo sapiens), O75164. AlphaScreen JMJD2A-Tudor / H3K4me3 peptide binding. Potency, µM (top dose mostly 114 µM), most hits filed as inhibitors. 390,000 compounds, 4.4% hits. AID 504339, 2011; note: nearly all actives have a fitted effect of over 50% in size
# 12-LOX inh: Primary qHTS assay for inhibitors of human arachidonate 12S-lipoxygenase (ALOX12): Round 2. 580,000 compounds, 1.1% hits. Polyunsaturated fatty acid lipoxygenase ALOX12 (Homo sapiens), P18054. purified 12hLO, xylenol orange hydroperoxide absorbance. Potency, µM (series often up to 108 µM), most hits filed as inhibitors
#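 Hydroperoxide product was detected by ferrous iron/xylenol orange as the 573 to 405 nm absorbance ratio. Arachidonic acid at 40 uM (final) was turned over for 30 min at room temperature by 150 nM human 12hLO, pH 7.0 Hepes buffer, after 15 min compound preincubation.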
# G9a inh: qHTS Assay for Inhibitors of Histone Lysine Methyltransferase G9a | AID 504332, 2011 | G9a H3K9 monomethylation, AlphaScreen, 2 h | 350,000 compounds, 8.8% hits | Histone-lysine N-methyltransferase EHMT2 (Homo sapiens), Q96KQ7 | Potency, µM (series often up to 102 µM), usual class: inhibitors; note: nearly all actives have a fitted effect of over 75% in size
#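 Step 1: enzyme (final 20 nM) with compound, 15 min RT. Step 2: substrate peptide 500 nM and SAM 20 uM, 2 h RT. Step 3: anti-H3K9me1 antibody and AlphaScreen beads, 10 min, then plate read.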
# Numbers stand for hits; n = inactive; u = inconclusive; x = no result given; [ ] = dose if it differs, or a comment. Calls come from the whole dose curve; as a rule, active = well fitted curve in the direction sought with a large enough effect; inconclusive = small, poorly fitted or top-dose-only effect, or another doubt; inactive = no such curve, though single readings can be large; an effect the other way counts as inactive or inconclusive.
SMILES,PLK1 PBD inh,HP1b binding inh,BAZ2B inh,JMJD2A Tudor,12-LOX inh,G9a inh
CCNc1ccc(C(=O)OCC(=O)N2CCCC2)cc1[N+](=O)[O-],27µM,n,n,u,n,n
CCOc1ccc(NC(C(=O)Nc2cccc(C(C)=O)c2)c2ccccc2)cc1 (configuration not stated),n,n,39.8µM,u,n,44.7µM
CCCCn1c(N)c(N(CC)C(=O)Cn2c(CC)nc3ccccc32)c(=O)[nH]c1=O,x,x,x,x,25µM,x
O=C(Cn1c(=O)oc2ccccc21)Nc1ccc(C(=O)O)cc1,x,n,n,n,n,n
CCN(CC)CCNc1ncnc2c1sc1nc(N3CCCC3)c3c(c12)CC(C)(C)OC3,n,u,44.7µM,u,n,u
O=C(NCc1ccccc1)c1cccnc1,n,n,n,n,n,u
CC(=O)c1ccc(N2CCN(c3ccccc3O)CC2)c([N+](=O)[O-])c1,n,u,u,u,n,44.7µM
Cc1n[nH]c(=S)n(/N=C/c2ccccn2)c1=O,n,n,u,2.82µM,u,u
c1ccc(CNCCN2CCNCC2)nc1,n,n,16µM,u,n,n
O=C1CCC[C@@H]2Cc3[nH]c4c(Cl)ccc(Cl)c4c3[C@@H]3CCN1[C@H]23,n,n,n,n,n,50µM
Cc1ccc(NCc2n[nH]c(=S)n2Cc2ccccc2)cc1Cl,n,n,u,u,u,18µM
CCOC(=O)[C@@H]1[C@H]2COc3ccccc3[C@@H]2N2C(=O)N(c3ccccc3)C(=O)[C@@]12C,n,n,n,n,x,n
O=C(CN1C(=O)c2ccccc2S1(=O)=O)c1ccc(OC(F)F)cc1,n,n,n,n,x,x
COc1ccccc1-c1nc(SCC(=O)Nc2ccccc2)n[nH]1,n,n,n,n,n,x
Cc1ccc(S(=O)(=O)N(C)/N=C/c2ccc(N(C)C)cc2)cc1,n,40µM,25µM,22µM,x,18µM
COCCn1c(C23CC4CC(CC(C4)C2)C3)n[nH]c1=S,n,n,n,7.1µM,u,u
O=C(Nc1ncc(C(F)(F)F)cc1Cl)c1ccc(S(=O)(=O)N2CCOCC2)cc1,n,n,x,n,n,n
COc1ccc(C2=C(N3CCN(c4cccc(C)c4)C(C)C3)c3ccccc3C2=O)cc1 (configuration not stated),x,u,4.5µM,7.1µM,u,5µM
Cc1ccc(Oc2nc3ccccn3c(=O)c2/C=C(\C#N)c2nc3ccccc3s2)c(C)c1,x,n,n,n,4µM,2.5µM
CCc1cc2c(SCC(=O)N3CC(=O)Nc4ccccc43)ncnc2s1,26.7µM,n,n,n,n,n
COc1ccc(N2CCN(C(=O)c3ccc(N(C)S(=O)(=O)c4ccc(C)cc4)cc3)CC2)cc1,n,u,u,u,n,n[0.501 µM]
Cc1c(C(=O)OC(C)C)sc(N)c1C#N,x,x,x,x,n,x
CCN(CCNC(=O)CN1CCN(Cc2ccc(Cl)cc2)C1=O)c1ccccc1,n,n,u,n,n,11µM
Cc1ccc(N2C(=O)C3Sc4[nH]c(=O)sc4C(c4ccccc4)C3C2=O)cc1 (configuration not stated),n,n,50µM,n,u,n[0.501 µM]
O=[N+]([O-])c1cc(-c2ccc(/C=N/c3nc4ccccn4c3-c3ccco3)o2)ccc1Cl,n,n,45µM,u,u,13µM
Cc1onc(-c2ccccc2)c1C(=O)NC(=S)NNC(=O)c1ccncc1,n,n,n,n,n,n
c1ccc2c(NCCCN3CCOCC3)c3ccccc3nc2c1,x,x,n,x,n,50µM
O=C(c1ccc([N+](=O)[O-])s1)N1CCN(c2cccc(Cl)c2)CC1,n,u,25µM,45µM,n,22µM
